Source: PubChem BioAssay
Rows were chosen to be rich in hits. Some 3.4% of all compounds tested hit in one or more screens of this group.
HGIII-sPLA2 inh – Inhibits HGIII-sPLA2 liposome hydrolysis, primary screen; Q9NZ20; QFRET BODIPY PC-A2 liposome hydrolysis, fluorescence; inhibition, % at 12.2 µM; hit rate 0.56% among 370,000; AID 743126;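 active = inhibition above mean plus 3 SD of compounds lying within the high and low control bounds, cut at about 19% in these data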;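 also: 0% = median of test compound wells and 100% = no enzyme DMSO wells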
Target sequence (Q9NZ20 whole entry, looked up): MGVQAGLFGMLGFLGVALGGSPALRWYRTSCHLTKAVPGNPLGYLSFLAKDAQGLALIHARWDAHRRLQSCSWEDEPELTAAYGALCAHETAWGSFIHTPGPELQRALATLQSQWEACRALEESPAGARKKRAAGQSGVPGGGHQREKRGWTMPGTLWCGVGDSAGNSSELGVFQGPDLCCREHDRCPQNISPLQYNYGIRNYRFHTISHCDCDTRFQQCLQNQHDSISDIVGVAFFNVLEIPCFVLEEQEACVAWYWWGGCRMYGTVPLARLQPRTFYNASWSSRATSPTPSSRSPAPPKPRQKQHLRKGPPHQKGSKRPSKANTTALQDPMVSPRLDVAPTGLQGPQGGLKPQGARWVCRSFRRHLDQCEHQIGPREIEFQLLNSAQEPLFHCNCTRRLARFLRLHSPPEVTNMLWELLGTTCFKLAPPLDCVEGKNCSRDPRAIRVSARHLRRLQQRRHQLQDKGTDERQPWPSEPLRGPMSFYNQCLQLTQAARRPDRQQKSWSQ
PLC-gamma1 inh – PLC-gamma1 (human) inhibition, primary screen. P19174. purified PLC-gamma1, fluorogenic substrate, fluorescence. inhibition, % at 12.2 µM. hit rate 0.84% among 370,000. AID 720700; in the data active = inhibition above about 9.5%
PLC-beta3 inh – inhibitors of human phospholipase C beta3. Q01970. inhibition, % at 12.2 µM. Purified PLC-beta3, fluorogenic substrate, fluorescence. hit rate 0.18% among 370,000; in the data active = inhibition above about 11%;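 also: 0% = median of compound wells on plate and 100% = full blocker control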
KLK7 zymogen act – activators of human kallikrein-7 zymogen. purified proKLK7, EDANS-DABCYL substrate fluorescence; 100% is mature enzyme control, 0% vehicle. activation, % at 7 µM. hit rate 0.9% among 370,000;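 active = activation above the mean of all tested compounds plus 3 SD, computed per campaign excluding outliers beyond control limits, cut at about 13% in these data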
ADAM10 inh – inhibits human ADAM10; O14672; recombinant ADAM10, EDANS/DABCYL FRET peptide cleavage, 3 h; inhibition, % at 7 µM; hit rate 0.62% among 370,000; AID 720582;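 active = inhibition above a per-campaign cutoff equal to the mean of compounds falling between control-based bounds plus 3 SD, cut at about 20% in these data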;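 also: 0% = DMSO wells while the 100% control is not disclosed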
ADAM17 inh – inhibitors of human ADAM17; P78536; recombinant ADAM17, EDANS/DABCYL FRET peptide cleavage; inhibition, % at 6.95 µM; hit rate 0.83% among 370,000;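 active = inhibition above the mean of compounds lying between control limits plus 3 SD, set per campaign, cut at about 8.5% in these data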;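 also: 0% = DMSO-only wells as the low control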
hGIII sPLA2 conf – human GIII-sPLA2 inhibition, confirmation. hit rate 34% among 2,000. AID 743280. recombinant hGIII-sPLA2, BODIPY PC-A2 QFRET fluorescence. inhibition, % at 12.2 µM. shares compounds with HGIII-sPLA2 inh;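 active = mean inhibition across triplicates above the hit cutoff set in the earlier primary screen, cut at about 19% in these data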;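 also: 0% = enzyme with DMSO and 100% = DMSO wells lacking enzyme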
535nm interf – counter-screen for HGIII-sPLA2 inhibitors: 535nm fluorescence interference; shares compounds with HGIII-sPLA2 inh; BODIPY FL product fluorescence interference, QFRET; inhibition, % at 12.2 µM; hit rate 8.5% among 2,000;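 active = average inhibition above the solvent-only control mean plus 3 SD, cut at about 6% in these data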;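 also: 0% = DMSO with substrate plus product and 100% = DMSO with substrate alone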
535nm interf DR – counter-screen for HGIII-sPLA2 inhibitors: 535nm fluorescence interference, dose response; BODIPY FL product fluorescence interference, cell-free; AID 743455; 240 tested, under 10 active; shares compounds with HGIII-sPLA2 inh; IC50, µM;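 active = IC50 at or below 10 µM; inactive = IC50 above 10 µM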
The depositor's hits bear a star; · = no result shown.

SMILES | HGIII-sPLA2 inh | PLC-gamma1 inh | PLC-beta3 inh | KLK7 zymogen act | ADAM10 inh | ADAM17 inh | hGIII sPLA2 conf | 535nm interf | others
O=C1NC(=S)NC1=Cc1ccccc1O | 22* | -99 | -146 | 0 | -12 | 2 | 8 | 1
CCOC(=O)[C@@]12CCC3=C1N(CCC3)C(=O)[C@H](CC(=O)NCc1cccc3ccccc13)C2 | -3 | -1 | -1 | -1 | -3 | -7 | · | ·
C/C(=N\NC(=O)c1nnn(-c2nonc2N)c1CN(C)c1ccccc1)c1ccccc1O | 24* | -26 | -45 | -4 | -2 | -1 | 33* | -2 | 535nm interf DR=>122
COc1ccc(N(C(=O)c2cccc(OC)c2OC)C2C=CS(=O)(=O)C2)cc1 (configuration not stated) | 24* | -3 | -2 | -1 | 6 | -6 | 8 | -4
Clc1ccc(N=NN2CCOCC2)cc1 | 19* | 1 | -8 | 0 | -11 | -6 | -4 | -1
CCOC(=O)N1CCN(C(=O)C[C@H]2C[C@@]3(C(=O)OC)C(=C[C@H](COCc4ccccc4)O[C@@H]3C)N(Cc3ccc(Cl)cc3Cl)C2=O)CC1 | -13 | 1 | 0 | 1 | 7 | 2 | · | ·
CCCCC(=O)NC(c1ccccc1Cl)c1ccc2cccnc2c1O (configuration not stated) | 28* | -6 | -15 | 0 | 14 | 8 | 25* | -5
C#CC[N+](C)(C)CCCCCCCCCC | 19* | 6 | 2 | 0 | -12 | 2 | 1 | -15
CCc1c(Cc2ccccc2)ncn1CCc1ccccc1OC | -3 | 2 | 3 | 0 | -2 | 0 | · | ·
CCCCNc1c(-c2ccc(SC(C)CC)cc2)nc2ccc(Cl)cn12 (configuration not stated) | 23* | -244 | -368 | -4 | -96 | -23 | -8 | -7
O=c1oc(-c2ccc(Cl)c(Cl)c2)nn1-c1ccc(C(F)(F)F)cn1 | 30* | 0 | -10 | 1 | -3 | -3 | 23* | 7.8*
COc1cc2cc(Oc3ccc4ccc(=O)oc4c3)c(=O)oc2cc1OC(C)=O | 4 | -3 | -4 | 9 | -27 | -6 | · | ·
COc1ccc(C(=O)Nc2nc3ccccc3[nH]2)cc1OC | 2 | -1 | 2 | 0 | 7 | -2 | · | ·
CC(C)C(N)c1csc(Nc2ccc(C(F)(F)F)cn2)n1 (configuration not stated) | 23* | -3 | -8 | -1 | -7 | -3 | 12 | -10
Cc1cc(C)nc(NS(=O)(=O)c2ccc(NC(=O)c3cccs3)cc2)n1 | -6 | 0 | 1 | 0 | -1 | -3 | · | ·
C=CCn1c(=NC(=O)c2ccc(S(=O)(=O)N3CCCc4ccccc43)cc2)sc2cc(S(N)(=O)=O)ccc21 | -7 | -40 | -50 | -3 | -10 | -1 | · | ·
O=C1NC(Cc2ccccc2)c2nc3ccc(Cl)cc3c(=O)n2-c2ccc(Cl)cc21 (configuration not stated) | 0 | -32 | -50 | -1 | -28 | -7 | · | ·
Cc1cc(N2CCN(CC(C)(C)O)C[C@@H]2C)ccc1N1CCN(CC(C)(C)O)[C@H](C)C1 | 10 | 0 | -2 | 0 | -3 | 3 | · | ·
C=CCn1c(SCC(N)=O)nnc1-c1ccc(C)cc1 | 10 | 2 | 1 | -1 | -9 | 0 | · | ·
CCOc1ccccc1NC(=S)N1CCN(c2ccccc2)CC1 | 24* | -4 | -3 | 0 | 5 | -3 | 26* | -4
Cc1cccc(C)c1NC(=O)C(c1ccc(-c2ccccc2)cc1)n1c(=O)c(-c2ccco2)nc2ccccc21 (configuration not stated) | 20* | -16 | -34 | -1 | 4 | 0 | 13 | -12
Cc1cccc(-c2nnc(SCC(=O)Nc3cccc4ccccc34)n2Cc2ccco2)c1 | -26 | 0 | 4 | 0 | 5 | 4 | · | ·
CC(C)c1ccc(-n2nc3ccc(N)cc3n2)cc1 | 2 | -100 | -154 | -2 | -34 | -11 | · | ·
CN(C)c1ccc(/C=C2\CCC/C(=C\c3ccccc3)C2=O)cc1 | 4 | -52 | -68 | 0 | 10 | 4 | · | ·
